{
  "source": "PubChem BioAssay AID651598",
  "about": "(Sanford-Burnham Center for Chemical Genomics, 2012)",
  "note": "Values joined by “and” are separate entries in the source; they are usually repeats but may differ in a detail not shown here. Identical values can stand only once.",
  "data": [
    {"molecular_target": "C-X-C chemokine receptor type 6 (Homo sapiens) (UniProt O00574)", "sequence (O00574 whole entry, looked up)": "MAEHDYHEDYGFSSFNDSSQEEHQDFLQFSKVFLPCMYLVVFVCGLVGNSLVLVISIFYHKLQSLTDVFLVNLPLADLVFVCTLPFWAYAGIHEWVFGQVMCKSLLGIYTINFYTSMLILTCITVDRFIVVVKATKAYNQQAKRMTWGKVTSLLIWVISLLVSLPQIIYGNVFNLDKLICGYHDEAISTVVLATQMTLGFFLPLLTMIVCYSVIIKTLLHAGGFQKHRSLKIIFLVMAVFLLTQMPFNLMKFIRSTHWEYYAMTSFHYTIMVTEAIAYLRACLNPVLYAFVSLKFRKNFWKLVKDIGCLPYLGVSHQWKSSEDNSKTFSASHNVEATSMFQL", "experiment": "apelin receptor (APJ) antagonists, SAR follow-up, counter-screen for CXCR6 antagonist project, cell-based, beta-arrestin, DiscoveRx, panel, CHO-K1 (AID 651598)", "settings": "CHO-K1 PathHunter beta-arrestin luminescence, antagonist mode; run 4, at 80 µM (top of the series)", "values": [
      {"smiles": "COc1cc(C(=O)NC2CCN(CC(=O)Nc3ccccc3)CC2)cc(OC)c1OC", "inhibition": "29.6%"},
      {"smiles": "COc1cc(C(=O)NC2CC3CCC(C2)N3CC(=O)Nc2ccccc2)cc(OC)c1OC", "note": "(stereo not drawn)", "inhibition": "45.8% and 2.45%"},
      {"smiles": "COc1cc(C(=O)NC2CC3CCCC(C2)N3CC(=O)Nc2ccccc2)cc(OC)c1OC", "note": "(stereo not drawn)", "inhibition": "88.8% and 51.2% and 29%"}
    ]}
  ]
}
